From PubChem BioAssay
CSC inhib – cancer stem cell inhibition. inhibition, % at 7.5 µM. cancer stem cell-like cells viability, luminescence. AID 2717. 1.1% of 300,000 active; in the data active = inhibition above about 75%; inconclusive = no clear call, values can overlap the other calls; tested in HMLE shEcad cells
ALR H2O2 inh – inhibitors of human sulfhydryl oxidase ALR; inhibition, % (test concentration not listed); P55789; purified ALR, DTT oxidation, H2O2 HRP-luminol luminescence; 3.8% of 290,000 active;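 active = mean replicate inhibition above about 79%, with every replicate also reaching it, limit read from the data; inconclusive = only one of the two criteria met; inactive = mean below limit and not every replicate reaching it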
Target sequence (P55789 whole entry, looked up): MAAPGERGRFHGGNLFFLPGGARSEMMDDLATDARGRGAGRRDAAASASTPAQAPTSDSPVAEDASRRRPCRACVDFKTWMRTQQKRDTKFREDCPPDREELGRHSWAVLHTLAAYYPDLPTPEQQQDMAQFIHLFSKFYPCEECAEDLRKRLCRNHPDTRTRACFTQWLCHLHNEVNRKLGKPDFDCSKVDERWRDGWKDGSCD
Calb FLC – affects C. albicans growth with fluconazole | C. albicans CaCi-2 (fluconazole-resistant clinical isolate) + fluconazole, Alamar Blue growth, 48 h | growth inhibition, % (concentration not given with the values) | 0.57% of 300,000 active;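 active = growth inhibition above about 58% in most replicates, limit read from the data, passing the limit was not always enough; inconclusive = exactly half the replicates above a set limit; inactive = most replicates below a set limit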;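 also: all wells also contain fluconazole at 8 µg/ml as a sub-toxic cotreatment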
PP5 primary – PP5 (human) phosphatase inhibition | P53041 | purified PP5c, OMFP substrate fluorescence | inhibition, % at 6.7 µM | 0.18% of 320,000 active;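 active = inhibition above the campaign's mean inhibition across all tested compounds plus 3 SD, cut at about 9.5% in these data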
PP1 counter – counter-screen for PP5 inhibitors: inhibitors of human PP1-alpha. purified PP1alpha, OMFP fluorescence. inhibition, % at 6.7 µM. 0.9% of 320,000 active;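 active = inhibition above the mean inhibition of all tested compounds plus 3 SD, computed separately for each screening campaign, cut at about 15% in these data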
Target sequence (P62136 whole entry, looked up): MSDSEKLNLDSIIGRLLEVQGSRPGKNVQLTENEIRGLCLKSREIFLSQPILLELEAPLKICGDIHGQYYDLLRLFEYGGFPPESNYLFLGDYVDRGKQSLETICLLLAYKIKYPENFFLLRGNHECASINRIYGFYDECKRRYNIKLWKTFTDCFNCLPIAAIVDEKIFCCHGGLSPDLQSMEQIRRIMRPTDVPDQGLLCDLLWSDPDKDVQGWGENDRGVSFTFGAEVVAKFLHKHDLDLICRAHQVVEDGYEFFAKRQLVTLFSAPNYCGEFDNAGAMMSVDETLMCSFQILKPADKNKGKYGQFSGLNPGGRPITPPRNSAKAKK
PP5 inh confirm – PP5 (human) inhibition, confirmation; shares compounds with PP5 primary; Purified PP5, fluorogenic phosphatase substrate, fluorescence; inhibition, % at 6.7 µM; 22% of 460 active; AID 2331; in the data active = inhibition above about 9.5%
PP1 counter 3x – counter-screen for PP5 inhibitors: human PP1 phosphatase inhibition | inhibition, % at 6.7 µM | 4% of 460 active | AID 2355 | PP1 enzyme, fluorescent phosphatase substrate | shares compounds with PP5 primary; in the data active = inhibition above about 16%
Each line names hits and unclear results; the compound was inactive in the other large screens (follow-up assays come after a bar, where shown). Compounds with a hit are over-represented: about 5.4% of the library has one in this group of screens.

COC(=O)C1=C(c2cccc(C#N)c2)C[C@@H]2CC[C@H]1N2C(=O)NC1Cc2ccccc2C1	CSC inhib 84 (no result: Calb FLC)
Oc1ccc(C2=CCNCC2)cc1O	ALR H2O2 inh 99
CCOP(=S)(OCC)Oc1cc(C)oc(=O)c1	none
COc1cc(C)c(CN2CC=C(c3ccc(F)cc3)CC2)cc1C	none
COc1ccc(C(=O)N/N=C/C23CC[C@@H](O)CC2(O)CC[C@@H]2[C@@H]3CCC3(C)C(C4=CC(=O)OC4)CCC23O)cc1 (some centres not stated)	none (no result: ALR H2O2 inh)
Cc1cccc(OCC(=O)N2CCN(Cc3ccc([N+](=O)[O-])cc3)CC2)c1	none
O=C(Nc1ccccc1)c1c(O)[nH]c(=S)[nH]c1=O	PP1 counter 16
CCN1CCN(Cc2cccnc2)CC1	none (no result: ALR H2O2 inh)
CC(Cc1ccccc1)NC(=O)Cc1ccc(N(C)C)cc1 (configuration not stated)	ALR H2O2 inh 98.8
CC[n+]1c(/C=C/C=C/c2ccc(N(C)C)cc2)sc2ccccc21	Calb FLC 102.4 (no result: ALR H2O2 inh)
CN(C)c1ccc(/C=C/C=C/c2sc3ccccc3[n+]2C)cc1	Calb FLC 98.0
COc1cc(C(=O)N/N=C/C23CC[C@@H](O)CC2(O)CC[C@@H]2[C@@H]3CCC3(C)C(C4=CC(=O)OC4)CCC23O)ccc1O (some centres not stated)	ALR H2O2 inh 95
CC(C)[C@H]1C(=O)O[C@H](C(C)C)C(=O)N(C)[C@@H](C(C)C)C(=O)O[C@H](C(C)C)C(=O)N(C)[C@@H](C(C)C)C(=O)O[C@H](C(C)C)C(=O)N1C	Calb FLC 88
CCOC(=O)c1cc(CC)sc1/N=C/C1C(=O)NC(=S)NC1=O	ALR H2O2 inh 97.5
COC(=O)C1=C(c2ccc(OCc3ccccc3)cc2)C[C@@H]2CC[C@H]1N2C(=O)NC1CCN(Cc2ccccc2)CC1	none (no result: Calb FLC)
COc1ccc(-n2c(O)c(C(C)=NCCCn3ccnc3)c(=O)[nH]c2=O)cc1	none
O=c1[nH]c(=O)n(-c2ccccc2)c(O)c1/C=C1/C(c2ccccc2)=Nc2ccccc21	CSC inhib 88.4
Cc1ccc(NC(=O)CN2C(=O)CN=C(c3ccccc3)c3cc(Cl)ccc32)cc1	none (no result: CSC inhib, ALR H2O2 inh)
CNCCc1ccc(O)c(O)c1	ALR H2O2 inh 97 (no result: Calb FLC)
CC1CCN2c3nc4ccccn4c(=O)c3CC3(C(=O)N(C)C(=O)N(C)C3=O)C2C1 (configuration not stated)	none
O=C(O)c1ccc(-n2c(O)c(/C=C3\C=Nc4ccccc43)c(=O)[nH]c2=O)cc1	ALR H2O2 inh 97.8
COc1cccc(-n2c(/C=C/c3ccc(O)c(O)c3)nc3ccccc3c2=O)c1	ALR H2O2 inh 91
CC/C(=N\Nc1ccccc1)c1c(O)n(C)c(=O)n(C)c1=O	none (no result: ALR H2O2 inh)
O=c1[nH]c(=S)[nH]c(O)c1N=Nc1ccc(SC(F)F)cc1	ALR H2O2 inh 98
O=C1C2CCCN2C(c2ccc(Cl)cc2)N1c1ccccn1 (configuration not stated)	none
CCOc1ccccc1-n1c(O)c(C=Nc2ccc(N(CC)CC)cc2)c(=O)[nH]c1=O	CSC inhib inconclusive, PP5 primary 12 | PP5 inh confirm inactive | PP1 counter 3x inactive
C[n+]1c(-c2ccccc2)sc2ccccc21	none
CCOC(=O)c1cc(CC)sc1/N=C/c1c(O)[nH]c(=S)[nH]c1=O	ALR H2O2 inh 98.4
CN(C)c1ccc([P+](=O)c2ccc(N(C)C)cc2)cc1	Calb FLC 62 (no result: CSC inhib)
Cc1cccc(-n2c(O)c(C=NCCN3CCCCC3)c(=O)[nH]c2=O)c1	none
N#CC(C#N)=NNc1ccc(-n2ccc(C(F)(F)F)n2)cc1	none
C[C@@H]1O[C@@H](O[C@H]2C[C@@H](O)[C@]3(CO)[C@H]4[C@H](O)C[C@]5(C)[C@@H](C6COC(=O)C6)CC[C@]5(O)[C@@H]4CC[C@]3(O)C2)[C@H](O)[C@H](O)[C@H]1O (some centres not stated)	CSC inhib 82.0 (no result: Calb FLC)
ClCCOCCCl	none (no result: Calb FLC)
Nc1cc(Cl)c2nonc2c1[N+](=O)[O-]	ALR H2O2 inh 97 (no result: Calb FLC)
COc1ccc(-n2c(/C=C/c3ccc(O)c(OC)c3)nc3ccccc3c2=O)cc1	none
O=C(Nc1ccccc1)c1c(O)[nH]c(=O)[nH]c1=O	none
CC(=O)Nc1ccccc1OP1(=O)COc2ccccc2OC1	ALR H2O2 inh 81
COc1ccc(CC(C)NCCC(c2ccccc2)c2ccccc2)cc1 (configuration not stated)	none
Cc1cnc(-n2c(=S)[nH]c3ccccc3c2=O)s1	ALR H2O2 inh 97 (no result: CSC inhib, Calb FLC)
CN1CCC(O)(c2ccccc2)C2CCCC21 (configuration not stated)	none
COc1ccccc1CC1C(=O)C2CCN1CC2 (configuration not stated)	none (no result: CSC inhib)
Cc1ccc(Cn2cc(C=O)c(-c3ccc(C)cc3)n2)cc1	ALR H2O2 inh 90
CCNc1ccc(P(=S)(N(C)C)N(C)C)cc1	ALR H2O2 inh 99
CN(C)c1ccc(/C=C2/C(=N\O)C3CCN2CC3)cc1	ALR H2O2 inh 99
COc1ccc(-n2c(O)c(/C(C)=N/N3CCCCCC3)c(=O)[nH]c2=O)cc1	none
COc1ccc(N2C(=O)NC(=O)/C(=C/c3ccc([N+](=O)[O-])s3)C2=O)cc1	none
CC(Cc1ccccc1)NC(N)=O (configuration not stated)	none
O=[N+]([O-])c1ccc(N2CCNCC2)cc1Sc1ccccn1	none
CCCNC(=O)N1[C@H]2CC[C@@H]1C(C(=O)OC)=C(c1cccc(Cl)c1)C2	none (no result: Calb FLC)
COc1ccc2[nH]cc(CCN=C(N)N)c2c1	none
Cc1nn(Cc2ccccc2)c(C)c1C=C1C(=O)NC(=O)NC1=O	ALR H2O2 inh 95 (no result: CSC inhib)
O=C(C[N+]12CCC(CC1)C(C(O)(c1ccccc1)c1ccccc1)C2)c1ccc(Br)cc1 (configuration not stated)	Calb FLC 95
CC1CCCN(c2ccc(C(=O)N3CCC4(CC3)OCCO4)cc2[N+](=O)[O-])C1 (configuration not stated)	CSC inhib 116
CN1CCN(c2ccc(C(N)=O)cc2N)CC1	none
O=C1C2CCN(CC2)C1Cc1ccc(OCc2ccccc2)cc1 (configuration not stated)	Calb FLC 109.2
CSC(=Nc1ccccc1)c1c(O)n(C)c(=O)n(C)c1=O	none
C=CCN1C(=O)NC(=O)/C(=C\c2ccc(-c3ccccc3[N+](=O)[O-])o2)C1=O	ALR H2O2 inh 98.3
CC[n+]1c(/C=C/N(C)c2ccccc2)sc2ccc(Cl)cc21	Calb FLC 105.7 (no result: ALR H2O2 inh)
O=c1[nH]c(=O)n(-c2cccc(F)c2)c(O)c1/C=C1\C=Nc2ccccc21	none
CCC12C=CCN3CCC4(c5cc(Br)c(OC)cc5N(C)C4C(O)(C(=O)OC)C1OC(C)=O)C32 (configuration not stated)	ALR H2O2 inh 84.7
Cn1c(O)c(C(=Nc2ccccc2)SCc2ccccc2Cl)c(=O)n(C)c1=O	ALR H2O2 inh 96.3
